Results as given in PubChem BioAssay AID624298 (National Center for Advancing Translational Sciences (NCATS), 2012).
Records with an inconclusive call do not appear. A call without a number means that no potency is given here. Activity calls are given as the source filed them. The call rests on the fitted dose curve; in most records, active means well fitted activation curve with a large enough effect; inconclusive means small, poorly fitted or top-dose-only effect; inactive means no such curve, though single readings can be large or run the other way.

test: Activators of T cell receptors: Hit Validation; conditions: primary human leukocytes, cytokine release by HTRF, 48 h, TCR-stimulated with anti-CD3 beads; series mostly up to 46.1 µM
Summary of the method: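 Readout is IL-2 secretion by HTRF, measured after 48 hr in which primary human leukocytes received compound together with a-CD3 beads as the only TCR stimulus.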
Potency means the concentration at half of the fitted maximal effect.

Compound	Potency
CCN(CC)S(=O)(=O)c1ccc(N2CCN(C)CC2)c(NC(=O)CN2C(=O)NC3(CCCCC3)C2=O)c1	inactive
O=C(COC(=O)/C=C/c1cccc(Br)c1)Nc1cccc(S(=O)(=O)NC2=NCCC2)c1	inactive
CN=c1nc(-c2ccccc2)n(-c2ccccc2)s1	inactive
Cc1ccc(NC(=S)c2ccc(N(C)C)cc2)cc1	inactive
COc1ccc(NC(=O)COC(=O)CN2C(=O)C3CCCCC3C2=O)cc1OC (stereo unspecified)	inactive
O=C(CCOc1ccccc1)Nc1ccc(S(=O)(=O)Nc2ncccn2)cc1	inactive
O=C1c2ccccc2C(=O)N1CCCC(=O)N1CCCc2ccccc21	inactive
Cc1ccc(S(=O)(=O)N2CCC(C(=O)NNC(=O)c3ccccc3O)CC2)cc1C	inactive
CN(C)S(=O)(=O)c1ccc2oc(SCC(=O)c3c(N)n(C4CC4)c(=O)[nH]c3=O)nc2c1	inactive
COc1ccc(C(=O)c2sc3nc(C)cc(-c4cccs4)c3c2N)cc1OC	inactive
COc1cc(N)c(Cl)cc1C(=O)N[C@H]1CCN(CCCOc2ccc(F)cc2)C[C@H]1OC	inactive
Cc1cccc(NC(=O)c2sc3nc(N)c(C#N)cc3c2N)c1	inactive
C[C@@H]1O[C@@H](O[C@H]2[C@H](Oc3cc(O)c4c(c3)O[C@H](c3ccc(O)cc3)CC4=O)O[C@H](CO)[C@@H](O)[C@@H]2O)[C@H](O)[C@H](O)[C@H]1O	inactive
COc1ccccc1N1CCN(C(=O)C2CCN(S(=O)(=O)c3ccccc3F)CC2)CC1	inactive
COc1ccc(C(=O)Nc2cccc(NC(C)=O)c2)cc1OC	inactive
Cc1ccc(NS(=O)(=O)c2ccc(C)c(C(=O)NCC(c3ccccc3)N(C)C)c2)cc1 (stereo unspecified)	inactive

Compound	Potency
O=C(CCCN1CCC(C(=O)c2ccc(F)cc2)CC1)c1ccc(F)cc1	inactive
CN1C(=O)c2ccccc2Sc2ccc(NC(=O)N3CCOCC3)cc21	inactive
Cc1cc(=O)[nH]c(N/N=C/c2cccs2)n1	inactive
COc1ccc(NC(=O)C(c2ccccn2)N(C(C)=O)c2ccc(C)cc2)cc1 (stereo unspecified)	inactive
CCOC(=O)c1sc(NC(=O)C2CC(=O)N(c3ccc4c(c3)OCCO4)C2)nc1C (stereo unspecified)	inactive
c1ccc(Sc2ccccn2)cc1	inactive
Cc1[nH]c2ccccc2c1C(=O)CSc1nnc(C2CC2)o1	inactive
Cc1cc(OCC(=O)OCC(=O)NCC2CCCO2)ccc1Cl (stereo unspecified)	inactive
O=C(COC(=O)C1CCN(c2ccc(C(F)(F)F)cn2)CC1)NCc1ccccc1	inactive
CC[n+]1ccc(/C=C/c2ccc(N(C)C)cc2)c2ccccc21	4450 nM (active)
CCCCCCC[C@@H](C/C=C/CCC(=O)N(C)C/C(=C/Cl)C/C(=C\C(=O)N1CC(OC)=CC1=O)OC)OC	996 nM (active)
COc1cc(/C=C/C(=O)O)cc(OC)c1OC	inactive
CCOC(=O)c1ncn2c1[C@@H]1CCNC1C(=O)c1cc(OC)ccc1-2 (stereo partly specified)	inactive
COc1cc(N=c2ssnc2Cl)c(OC)cc1Cl	inactive
O=C(CCCN=C1NS(=O)(=O)c2ccccc21)Nc1ccc(Cl)cc1	inactive
